# This is a sample that favours compounds with a hit; in the whole collection about 10% have one here.
# CCT chaperon mod – High-Throughput Screening for Modulators of Cytosolic Chaperonin Activity; purified chaperonin ATPase assay, HTRF ADP detection, 30 min; activity change, % (no concentration beside the values), hits read low; 360,000 tested, 0.3% active; AID 651819, 2012; in the data active = activity change below about -30%
#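 We incubate TRiC, 40 or 20 nM final, with library compounds at 76 uM and 10 uM ATP for 30 min at 37 °C. ADP formed is detected with Transcreener HTRF reagents after 30 min at room temperature.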
# PLK1 PBD block – qHTS for Inhibitors of PLK1-PDB (polo-like kinase 1 - polo-box domain): Primary Screen | 360,000 tested, 2.8% active | Serine/threonine-protein kinase PLK1 (Homo sapiens), P53350 | Potency, µM, without a hit: max response, negative = inhibition, most hits filed as inhibitors | Plk1 PBD binding of FITC phosphopeptide, fluorescence polarization; note: potency is the fitted concentration of half-maximal effect; series mostly up to about 57 µM; nearly all actives have a fitted effect of over 65% in size
# Target sequence (P53350 whole entry, looked up, the tested form may be a part): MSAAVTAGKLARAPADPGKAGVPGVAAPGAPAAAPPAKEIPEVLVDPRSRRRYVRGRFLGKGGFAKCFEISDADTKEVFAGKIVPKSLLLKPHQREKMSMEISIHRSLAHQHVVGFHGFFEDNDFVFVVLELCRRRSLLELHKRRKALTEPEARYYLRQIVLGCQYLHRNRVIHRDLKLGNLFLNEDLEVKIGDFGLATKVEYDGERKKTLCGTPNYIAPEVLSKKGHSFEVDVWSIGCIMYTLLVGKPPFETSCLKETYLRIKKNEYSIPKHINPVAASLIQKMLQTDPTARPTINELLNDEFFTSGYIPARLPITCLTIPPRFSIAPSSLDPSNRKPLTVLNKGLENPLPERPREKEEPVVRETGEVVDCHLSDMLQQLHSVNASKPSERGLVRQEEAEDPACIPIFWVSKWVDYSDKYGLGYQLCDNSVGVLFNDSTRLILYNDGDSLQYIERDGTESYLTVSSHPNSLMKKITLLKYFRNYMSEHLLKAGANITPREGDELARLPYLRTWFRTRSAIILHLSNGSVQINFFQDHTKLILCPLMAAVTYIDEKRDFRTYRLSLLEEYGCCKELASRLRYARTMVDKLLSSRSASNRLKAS
# MmCpn inh – Inhibitors of TCP-1 ring complex (TRiC) of Methanococcus maripaludis (MmCpn): qHTS | AID 504842, 2011 | purified Mm-Cpn ATPase, ADP Transcreener TR-FRET | Potency, µM (highest dose often 76.9 µM), inactives show top-dose activity, negative = inhibition, actives largely listed as inhibitors | Chaperonin Mm-Cpn (Methanococcus maripaludis) | 330,000 tested, 0.031% active; note: potency is the fitted concentration of half-maximal effect; nearly all actives have a fitted effect of over 80% in size
#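 Purified archaeal chaperonin (25 nM final) was preincubated with compound for 10 min at 37°C, then ATP (10 uM final) was added for 30 min at 37°C in Tris pH 7.4/KCl/MgCl2/DTT buffer. ADP was quantified by HTRF Transcreener TR-FRET.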
# VDR inh – Inhibitors of the vitamin D receptor (VDR): qHTS. Vitamin D3 receptor (Homo sapiens), P11473. VDR-SRC2-3 peptide fluorescence polarization, 2 h. Potency, µM, inactives show max response, negative = inhibition, hits mostly inhibitors. 400,000 tested, 0.93% active. AID 504847, 2011; note: potency is the fitted concentration of half-maximal effect
#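 After 23 nl compound addition and a short centrifugation, plates sat for 2 hours at ambient temperature; polarization of fluorescence then indicated loss of VDR binding to peptide SRC2-3.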
# Sfp PPTase inh – qHTS Assay for Inhibitors of Bacillus subtilis Sfp phosphopantetheinyl transferase (PPTase); AID 1490, 2009; Biochemical Sfp PPTase activity, qHTS; 4'-phosphopantetheinyl transferase ffp (Bacillus subtilis), Q9F4F7; 310,000 tested, 3.5% active; Potency, µM, without a hit: largest response in the series, negative = inhibition, hits mostly inhibitors;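 note: the enzyme is Sfp with the accession as filed and its product quenches rhodamine fluorescence; potency is the fitted concentration of half-maximal effect; 0% = enzyme reaction without inhibitor and -100% = no enzyme wells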
#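 Buffer: 50 mM Hepes-Na pH 7.6, 10 mM MgCl2, 0.01% Nonidet P-40, 0.01% BSA. Enzyme 15 nM, pre-exposed to compound 15 min; substrates then added and fluorescence change tracked over 30 min.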
# G9a inh – qHTS Assay for Inhibitors of Histone Lysine Methyltransferase G9a; Histone-lysine N-methyltransferase EHMT2 (Homo sapiens), Q96KQ7; Potency, µM (titrated, usually from 102 µM), for the others: at the top dose activity, negative = inhibition, usual class: inhibitors; AID 504332, 2011; G9a H3K9 monomethylation, AlphaScreen, 2 h; 350,000 tested, 8.8% active; note: potency is the fitted concentration of half-maximal effect; nearly all actives have a fitted effect of over 75% in size
#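 Signal arises when biotinylated H3K9 peptide, once monomethylated, bridges streptavidin donor and antibody-captured acceptor beads. Enzyme at 20 nM was preincubated 15 min with test compounds; peptide 500 nM and SAM 20 uM then reacted for 2 h.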
# Starred values were filed as active, the others as inactive; ? = inconclusive; nt = not tested or not shown; [ ] = remark or other dose. Unless noted, calls come from the whole dose curve; as a rule, active = well fitted curve in the direction sought with a large enough effect; inconclusive = small, poorly fitted or top-dose-only effect, or another doubt; inactive = no such curve, though single readings can be large; an effect the other way counts as inactive or inconclusive. Unless noted, % is set by controls: 0 for no effect and ±100 for the full control effect.
SMILES,CCT chaperon mod,PLK1 PBD block,MmCpn inh,VDR inh,Sfp PPTase inh,G9a inh
Cc1cc(C=C2C(=O)c3ccccc3C2=O)c(C)n1-c1cccc(C(=O)O)c1,1,-21%,-6%,-3%,0%,40µM*
CCN(Cc1nc(-c2ccc(OC)cc2)oc1C)S(=O)(=O)c1ccc(Cl)cc1,nt,nt,nt,0%,nt,13µM*
Cc1ccc(N=Cc2cc(Br)cc(Cl)c2O)cc1,2,-27%,1%,-18%,5%,0%
COc1ccc(N2CCC(CNC(=S)Nc3cccc(C)c3)C2)cc1 (stereo unspecified),-3,?,-2%,-15%,-11%,?
Cc1ccc(NC(=S)NNC(=O)Nc2ccccc2)cc1,-18,-20%,-5%,4%,?,?
CCOc1ccc(NC(=O)CCc2c(C)nc3cc(-c4ccccc4OC)nn3c2C)cc1,nt,nt,nt,-12%,nt,6%[59 µM]
Cc1ccc(C(=O)Nc2nc(-c3ccco3)c(-c3ccco3)s2)o1,-6,-30%,-20%,?,nt,14µM*
Oc1ccc(NC(=S)Nc2ccccc2)cc1,0,-4%,-3%,-8%,?,50µM*
N#CC1=C(S)N(c2ccccc2)C(c2ccco2)NC1=O (stereo unspecified),1,8%,-4%,-7%,?,28µM*
S=c1[nH]nc2ccc3ccccc3n12,2,?,nt,nt,nt,nt
Cc1ccc(NC(=O)CN2C(=O)S/C(=C\c3cc(C)n(C)c3C)C2=O)cc1,3,-2%,2%,7%,-8%,-1%
CCn1c(=O)c(C(=O)CN(C)Cc2cccc(OC)c2OC)c(N)n(Cc2ccccc2)c1=O,0,-33%,1%,0%,63µM*,25µM*
CO/N=C/C(=N\Nc1ccc(OC)cc1)C(=O)c1ccc(OC)cc1,-19,-8%,-1%,-10%,?,35µM*
CC(C)c1ccc(O)c(NC(=S)NC(=O)c2ccc3c(c2)OCO3)c1,-1,-14%,1%,-8%,-22%,13µM*
Cc1c(CC(=O)N2CCN(C(=O)C3COc4ccccc4O3)CC2)c(=O)oc2cc(O)c(Cl)cc12 (stereo unspecified),-2,-5%,-11%,3%,4%,4%
c1ccc(-c2nc(-n3ccnc3)nc(-n3ccnc3)n2)cc1,-2,-6%,2%,10%,?,?
CCN1C(=O)c2cccc3cccc1c23,-1,21µM*,-2%,-10%,16µM*,-23%[12.7 µM]
O=C(COc1ccccc1Cl)Nc1cccc(S(=O)(=O)NC2=NCCCCC2)c1,1,-7%,0%,-19%,nt,50µM*
COC(=O)Cc1c(C)[nH]n(-c2cc(Cl)cc(Cl)c2)c1=O,-1,?,-2%,?,0%,40µM*
CC1CCN(CCNC(=S)Nc2ccc(Cl)cc2)CC1,-3,-11%,2%,-12%,3%,45µM*
CCN(CC)CCCn1c(=S)[nH]c2ncccc2c1=O,-2,?,1%,-3%,?,50µM*
S=C(NCC1CCCO1)c1ccc(Br)cc1 (stereo unspecified),-1,12µM*,-1%,?,20µM*,8.9µM*
O=C(/C=C/c1cccnc1)c1cccc(O)c1,-4,-13%,?,?,?,35µM*
Cc1oc2cc([N+](=O)[O-])c(O)c([N+](=O)[O-])c2c1C(=O)c1ccc(Cl)cc1,0,?,3%,-22%,?,nt
COc1cc(C(=O)NNC(=O)/C=C/c2ccco2)cc(OC)c1OC,-2,-11%,-13%,7%,nt,nt
SMILES,CCT chaperon mod,PLK1 PBD block,MmCpn inh,VDR inh,Sfp PPTase inh,G9a inh
CC(=O)c1ccc(-c2ccc(C(=O)NC3CCCCCC3)o2)cc1,0,-4%,-15%,-15%,?,50µM*
CCCCN(C)CC(O)Cn1cc(/C=C/C(=O)c2ccc(OC)c(OC)c2)c2ccccc21 (stereo unspecified),nt,nt,nt,15%,nt,-29%[59 µM]
Cc1cc(-c2ccccc2)c(C#N)c(=S)[nH]1,-1,-25%,0%,-19%,28µM*,1.3µM*
Cc1ccc2c(CC(=O)Nc3ccc(S(=O)(=O)N4CCCCC4)cc3)coc2c1C,nt,nt,nt,1%,nt,-7%[59 µM]
COc1cc(Cl)c(NS(=O)(=O)c2ccc(-c3cnc(C4CC4)o3)cc2)c(OC)c1,nt,nt,nt,11%,nt,-32%[59 µM]
CCOc1cccc(OCCOCCN(C)Cc2ccccc2)c1,1,-2%,-1%,21%,6%,-5%[12.7 µM]
COc1ccc(NN=Nc2nc3c([nH]2)c(=O)n(C)c(=O)n3C)cc1,1,4.7µM*,-2%,?,16µM*,nt
O=S(=O)(NCCc1nnc2ccc(SCc3cccc(Cl)c3)nn12)c1ccccc1,nt,nt,nt,5%,nt,-31%[59 µM]
COc1ccc(-n2nnnc2SC(C)C(=O)NCC(=O)Nc2ccc(F)c(F)c2F)cc1 (stereo unspecified),0,0%,-1%,-17%,-4%,40µM*
Cc1ccc(/C=C/C(=O)N2CCN(Cc3ccccc3)CC2)o1,0,-16%,-2%,-8%,-101%,4µM*
Cc1cc(C)cc(C(=O)N2CC(=O)Nc3ccccc32)c1,2,-5%,1%,-9%,4%,-1%[59 µM]
COc1ccc(N2C(=O)c3ccccc3C2=O)cc1,-4,-21%,-2%,-13%,12%,-7%[12.7 µM]
O=C(/C=C/c1ccc2c(c1)OCCCO2)c1ccccc1O,3,0%,-1%,?,-19%,?
CCCn1c(SCC(=O)N2CCN(C(C)=O)CC2)nc2sc3c(c2c1=O)CCC3,-3,0%,1%,-15%,7%,71µM*
COc1ccc2c(c1)c1c(c(=O)n(-c3ccccc3C)c(=O)n1Cc1c(F)cccc1Cl)n2C,nt,nt,nt,11%,nt,2%[59 µM]
Cc1cccc(Cl)c1NNC(=O)Nc1c([N+](=O)[O-])c(C)nn1C,-1,0%,-1%,-6%,12%,16µM*

# High-throughput results from PubChem BioAssay.
